Results filed as inconclusive are left out. A number with no mark means an inactive call. The source made the active and inactive calls. Calls come from the whole dose curve; as a rule, active = well fitted curve in either direction with a large enough effect (not every such curve was filed as active); inconclusive = small, poorly fitted or top-dose-only effect, or another doubt; inactive = flat fitted curve, though single readings scatter.
assay: Stat Signaling Pathway (AID 446); conditions: ME-180 (cervical carcinoma) SIE beta-lactamase reporter, IL-6 stimulated, 5 h; series mostly up to 38 µM; activity, negative = inhibition: at the top concentration
Method: NCGC Assay Overview: The IL-6/STAT signaling pathway was assayed in ME-180 cervical carcinoma cells by a beta-lactamase reporter gene controlled by a STAT Inducible Element (SIE). This reporter is induced by IL-6 at 40 pM AC50 and inhibited by the pan JAK inhibitor, 2-(1,1-Dimethylethyl)-9-fluoro-3,6-dihydro-7H-benz[h]-imidaz[4,5-f]isoquinolin-7-one, at approximately 10 nM AC50. Plated cells were incubated overnight and on the following day, stimulated with 40 pM IL-6 for 5 hrs. The assay was screened at the AC50 of IL-6 activation to identify both inhibitors and activators of IL-6/STAT signaling.
NCGC Assay Protocol Summary: Cells were trypsinized, washed in assay medium (AM, OPTI MEM with 0.5% fetal bovine serum, 0.1 mM nonessential amino acids, 1 mM sodium pyruvate, 10mM HEPES pH 7.3, 100U/ml penicillin, and 100 ug/ml streptomycin) and suspended at 6 x 10e5/ml in AM. Approximately […] cells in 5 uL/well was dispensed into 1536 well plates and the cells were incubated overnight at 37 C. 23 nL of compound were delivered by a pin tool and 1 uL of IL-6 (40 pM final concentration in AM) was added. After centrifugation at 1000 rpm for less than a minute, plates were incubated at 37C for 5 hrs. One uL of detector mix (LiveBLAzerTM, Invitrogen) was added, the plates incubated at room temperature for 2.5 hrs, and fluorescence intensity at 460 and 530 nm emission was measured at 405 nm excitation by an Envision (Perkin Elmer) or Safire II (Tecan). Data were normalized by GeneData to the controls for AC90 stimulation (300 pM IL-6) and to AC90 inhibition (125 nM Jak inhibitor, 40 pM IL-6 in AM).
% is set by controls: 0 for no effect and ±100 for the full control effect.

SMILES	activity, negative = inhibition	outcome
NC[C@H](CP(=O)(O)O)c1ccc(Cl)cc1	-18.1%	–
COc1ccc2c(c1)[nH]c1c(C)nccc12	6.89% [at 17.2 µM]	–
CN(C)Cc1c[nH]c2ccccc12	3.74% [at 17.2 µM]	–
CN1CCN(C(=O)OC2c3nccnc3C(=O)N2c2ccc(Cl)cn2)CC1 (stereo not given)	9.52% [at 17.2 µM]	–
COC1=CC(=O)OC(/C=C/c2ccccc2)C1 (stereo not given)	-2.65% [at 17.2 µM]	–
C[C@]12N[C@@H](Cc3ccccc31)c1ccccc12	–	inactive
O=C1C2CCN(CC2)C1(CO)CO	4.51% [at 7.69 µM]	–
C[C@H](N)Cc1c[nH]c2ccc(OCc3cccs3)cc12	-20.1%	–
O=C1NCN(c2ccccc2)C12CCN(C[C@H]1COc3ccccc3O1)CC2	-1.53%	–
c1ccc2c3c([nH]c2c1)CNCC3	9.55% [at 17.2 µM]	–
CCCC(=O)OCC[N+](C)(C)C	1.65% [at 17.2 µM]	–
CN1C(=O)CCS(=O)(=O)[C@H]1c1ccc(Cl)cc1	11.8%	–
CCOC(=O)c1ncn2c1[C@H]1CCCN1C(=O)c1cc(OC)ccc1-2	-12.9%	–
C[C@H](N)Cc1c[nH]c2ccc(O)cc12	-5.12%	–
COc1ccn(C)c(=O)c1C#N	-6.13% [at 17.2 µM]	–
CN(C(=O)Cc1ccc(Cl)c(Cl)c1)[C@@H](CN1CCCC1)c1cccc(OCC(=O)O)c1	-15.3%	–
N#CC(C#N)=Cc1ccc([N+](=O)[O-])c(O)c1	-26.1%	–
Cc1o[nH]c(=O)c1C[C@H](N)C(=O)O	9.51%	–
CC1=C[C@@H]2c3cccc4[nH]cc(c34)C[C@H]2N(C)C1	23.5%	–
CN1C[C@H](CNC(=O)OCc2ccccc2)C[C@H]2c3cccc4c3c(cn4C)C[C@@H]21	-7.74% [at 17.2 µM]	–

SMILES	activity, negative = inhibition	outcome
O=C(Cc1ccc(Cl)c(Cl)c1)N1CCCC[C@H]1CN1CCCC1	-29.9%	–
O=C1CC[C@@]2(O)[C@H]3Cc4ccc(O)c5c4[C@@]2(CCN3CC2CC2)[C@@H]1O5	4.82%	–
CN1[C@@H]2CC[C@H]1CC(O[C@@H](c1ccccc1)c1ccc(Cl)cc1)C2 (stereo not given in full)	-5.79%	–
S=C=Nc1cccc(C2(N3CCCCC3)CCCCC2)c1	-30.5%	–
CNCCc1c[nH]c2ccccc12	12.2% [at 17.2 µM]	–
c1ccc2c(c1)OC[C@@H](C1=NCCN1)O2	–	inactive
N[C@H](CCP(=O)(O)O)C(=O)O	29.9%	–
COC(=O)N1CCN(C(=O)Cc2ccc(Cl)c(Cl)c2)[C@H](CN2CCCC2)C1	-27.8%	–
c1cncc([C@@H]2CCCCN2)c1	1.32% [at 17.2 µM]	–
N[C@H](CP(=O)(O)O)C(=O)O	-21.6%	–
COc1ccc(-n2nc(C(F)(F)F)cc2-c2ccc(Cl)cc2)cc1	-6.27%	–
CP(=O)(O)CCCN	16.1%	–
O[C@H]1CCCC[C@H]1N1CCC(c2ccccc2)CC1	7.21% [at 17.2 µM]	–
COC(=O)c1cc2c(cn1)[nH]c1ccccc12	9.1%	–
C[C@@]1(CO)[C@H](O)CC[C@@]2(C)[C@H]1CC[C@H]1C[C@@H]3C[C@@]12CC[C@]3(O)CO	0.845% [at 17.2 µM]	–
CN1CCN(C(=O)O[C@@H]2c3nccnc3C(=O)N2c2ccc(Cl)cn2)CC1	-9.87%	–
NC[C@@H](CC(=O)O)c1ccc(Cl)cc1	–	inactive
c1cncc(C2=NCCC2)c1	15.2% [at 17.2 µM]	–
N[C@H](CCCCCP(=O)(O)O)C(=O)O	35%	–
C[C@@H](Cc1ccc(OCC(=O)O)cc1)NC[C@H](O)c1cccc(Cl)c1	17.9%	–
